HCMV inh – blocks human cytomegalovirus replication. HFF cells, HCMV-luciferase reporter, 72 h; hits give low values. activity change, negative = inhibition, % at 57.5 µM. actives 4.5% (n = 410,000); in the data active = activity change below about -60%; inconclusive = no clear call, values can overlap the other calls; inactive = above about -39%
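Steps: HFFs plated, 16 h 37C; compounds added; HCMV-luciferase added to MOI 1 PFU/cell; 72 h 37C; OneGlo reagent, 5 min room temperature; luminescence read, normalized to controls.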
HCV inh – HCV inhibition. Huh7.5.1 HCVcc-Cre infection, luciferase reporter, 44 h. Potency, µM (highest dose often 41.8 µM), usual class: inhibitors. actives 3.4% (n = 340,000)
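Seed cells (1,000/well) for 4 h; treat with compound and infect with HCVcc-Cre, moi about 0.5. Incubate 44 h, then detect luciferase activity.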
AmpC inh no detg – blocks E. coli AmpC beta-lactamase in detergent-free assay; P00811; AmpC nitrocefin hydrolysis, absorbance 480 nm, 0.0001% Triton; Potency, µM (highest dose often 57.1 µM), hits mostly inhibitors; actives 0.52% (n = 330,000); note: nearly all actives have a fitted effect of over 20% in size
Target sequence (P00811 whole entry, looked up): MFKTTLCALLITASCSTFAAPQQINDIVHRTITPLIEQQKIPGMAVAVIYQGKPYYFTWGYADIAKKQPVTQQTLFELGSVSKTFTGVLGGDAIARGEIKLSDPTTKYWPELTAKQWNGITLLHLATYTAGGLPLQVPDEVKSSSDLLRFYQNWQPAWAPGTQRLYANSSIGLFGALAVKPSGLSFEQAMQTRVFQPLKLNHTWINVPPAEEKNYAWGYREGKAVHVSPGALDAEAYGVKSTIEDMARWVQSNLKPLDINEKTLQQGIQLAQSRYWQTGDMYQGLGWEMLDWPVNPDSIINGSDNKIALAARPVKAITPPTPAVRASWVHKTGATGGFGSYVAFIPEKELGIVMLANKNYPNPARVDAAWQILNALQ
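20 mM phosphate pH 7.0 + 0.01% (detergent screen) or 0.0001% Triton X-100; 5.3 nM AmpC reagent; cpd preinc 15 min RT; nitrocefin (800 uM stock) to start; A480 q20 s × 4 min; Activity was normalised to no-enzyme and no-compound control wells.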
AmpC inh detg – AmpC beta-lactamase inhibition with detergent present. AmpC hydrolysis of nitrocefin, absorbance 480 nm, 0.01% Triton. Potency, µM (series often up to 114 µM), actives largely listed as inhibitors. actives 0.041% (n = 370,000); note: nearly all actives have a fitted effect of over 25% in size
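20 mM phosphate pH 7.0 + 0.01% (detergent screen) or 0.0001% Triton X-100; 5.3 nM AmpC reagent; cpd preinc 15 min RT; nitrocefin (800 uM stock) to start; A480 q20 s × 4 min; Activity was normalised to no-enzyme and no-compound control wells.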
FMDV inh – antivirals against foot and mouth disease virus; actives 1.2% (n = 410,000); FMDV antiviral cell-based qHTS; Potency, µM (doses to about 57.9 µM), actives largely listed as inhibitors; calls by dose curve; tested in HEK293T cells; note: read-out not given here; nearly all actives have a fitted effect of over 45% in size
A number is an active result; n = inactive; u = inconclusive; x = no result given. This is a sample that favours compounds with a hit; in the whole collection about 7.3% have one here. Unless noted, calls come from the whole dose curve; as a rule, active = well fitted curve in the direction sought with a large enough effect; inconclusive = small, poorly fitted or top-dose-only effect, or another doubt; inactive = no such curve, though single readings can be large; an effect the other way counts as inactive or inconclusive.

SMILES	HCMV inh	HCV inh	AmpC inh no detg	AmpC inh detg	FMDV inh
NC[C@H]1O[C@@H](n2ccc(N)nc2=O)[C@H](O)[C@@H]1O	-87	x	x	x	n
COc1ccc(S(=O)(=O)NC(=O)C2(C)CCN2C(=O)c2ccc(C(F)(F)F)nc2C)cc1 (stereo unspecified)	n	x	x	x	n
O=C(NCCc1ccc(Cl)cc1)C1(c2cccs2)CCOCC1	n	x	x	n	n
O=C1CN(S(=O)(=O)c2ccccc2)CC(=O)N1CCc1ccccc1	n	n	n	n	n
CC(C)C[C@@H]1NC(=O)[C@@H]2CSCCS(=O)(=O)N2C1=O	n	x	x	x	x
O=C(Nc1nnc(CSCc2ccc(F)cc2)s1)c1cccc([N+](=O)[O-])c1	n	n	n	n	39.8µM
O=C(CN1CCCN(Cc2ccc(F)cc2)S1(=O)=O)NCc1ccccc1Cl	n	x	x	n	n
COc1cc2ncnc(NCc3cc(F)ccc3F)c2cc1OC	n	n	n	n	n
CCOc1cc(CNC(CC)CO)ccc1OCC(=O)Nc1cccc(C(F)(F)F)c1 (stereo unspecified)	n	1.1µM	n	n	n
CCc1c(C#N)c(SCCC(=O)Nc2ccc(C)cc2)nc2c1C(=O)CC(C)(C)C2	n	8.9µM	n	n	n
Oc1ccc(-c2csc(Nc3ccc4c(c3)OCO4)n2)c(O)c1	n	u	x	x	n
O=C(Nc1c2c(nn1-c1ccccc1)CS(=O)(=O)C2)c1ccc2c(c1)OCO2	n	x	n	u	n
CN(Cc1ccccc1)C(=O)CSc1nc2ccccc2c(=O)n1Cc1ccco1	-80.2	u	n	n	x
CC(Oc1ccc(Br)cc1)c1nc2c3ccccc3nc(=S)n2[nH]1 (stereo unspecified)	n	n	n	n	n
CN(CC(=O)Nc1ccc(F)cc1)C(=O)Cn1cnc2ccc(Cl)cc2c1=O	n	n	n	u	u
CCCCCCCCCCCCCCCC(=O)OCC1OC(n2ccc(N)nc2=O)C(O)C1O (stereo unspecified)	n	u	x	x	n
O=C(NC(=S)Nc1ccc(N2CCN(C(=O)c3ccccc3)CC2)cc1)c1cccs1	-64	32µM	n	n	u
Cc1cnc(C(=O)Nc2ccc(OC(F)(F)F)cc2)cn1	n	n	n	n	n
COc1cc(-c2nc3n(c(=O)c2C#N)CCS3)cc(OC)c1OC	n	n	n	u	n
COc1ccc(C(=O)CCc2ccccc2)cc1	u	11µM	n	u	n
Cc1ccccc1CN1C(=O)C(O)(c2c[nH]c3ccccc23)c2cc(Cl)ccc21 (stereo unspecified)	-93	x	x	n	n
CCN(CC)S(=O)(=O)c1ccc2oc(Nc3ccc(OC)cc3OC)nc2c1	n	10µM	n	n	n
O=C(c1cccc(S(=O)(=O)N2CCc3ccccc32)c1)N1CCN(c2ccccn2)CC1	-78	u	n	n	u
COc1cc(/C=C/C(=O)OCC(=O)NC(=O)NC23CC4CC(CC(C4)C2)C3)ccc1OCC#N	n	u	8.9µM	n	n
CCOC(=O)C1CCN(C(=O)C2CCN(c3nn4c(=O)cc(C)nc4s3)CC2)CC1	n	n	n	n	n
SMILES	HCMV inh	HCV inh	AmpC inh no detg	AmpC inh detg	FMDV inh
COc1ccccc1Nc1nn2c(=O)c3ccc(C(=O)NC4CCC(C)CC4)cc3nc2s1 (stereo unspecified)	n	x	x	n	n
O=C(N/C(=C\c1ccc([N+](=O)[O-])cc1)C(=O)N1CCOCC1)c1ccco1	n	n	n	n	n
CC1=NN(C(C#N)c2ccccc2)C(C)(C)C1 (stereo unspecified)	n	n	n	n	n
CN(CC1COCCO1)C(=O)c1cnn(-c2ncc3c(n2)-c2ccccc2CCC3)c1C1CC1 (stereo unspecified)	x	x	x	x	n
O=C(Cc1cccc2ccccc12)N/N=C/c1ccc(Sc2nc3ccccc3s2)o1	n	10µM	n	n	n
O=C(c1ccccc1Nc1ccc(SC(F)F)cc1)N1CCCCCC1	-101	u	n	n	n
CCCc1cc(=O)n2nc(N3CCC(C(=O)N4CCN(c5cccc(OC)c5)CC4)CC3)sc2n1	-70.1	u	n	n	u
O=C(/C(=N\Nc1ccc([N+](=O)[O-])cc1)Sc1nnnn1-c1ccccc1)c1ccccc1	n	n	u	u	u
Cc1cc(-c2ccccc2)cc(-c2ccccc2)[n+]1C	u	n	n	u	n
O=C(Cn1ncn2c(cc3sccc32)c1=O)NCCc1ccccc1	n	x	x	n	n
C=CCN1c2ccc(Br)cc2C(=O)CS1(=O)=O	n	n	3.98µM	n	n
Cc1cc(NC(=O)c2cccc(S(=O)(=O)N3c4ccccc4CC3C)c2)no1 (stereo unspecified)	n	u	n	n	n
C#CCOc1ccccc1C(=O)NNc1ccc([N+](=O)[O-])cc1[N+](=O)[O-]	n	x	x	x	x
COc1ccccc1C(=O)NC(=S)Nc1ccc(N2CCN(C(=O)c3ccco3)CC2)cc1	n	32µM	n	n	u
CSc1ccc(-c2sc(Nc3cccc4ccccc34)n[n+]2-c2ccccc2)cc1	n	8.9µM	n	u	n
CCC(=O)N1CCN(c2nc(C)nc3sc(C)c(C)c23)CC1	-68.2	u	n	n	x
COc1cc(CNCCO)ccc1OCC(=O)Nc1ccc(Br)cc1	n	5.6µM	n	u	n
CS(=O)(=O)c1ccc(C(=O)OCC(=O)NCc2cccs2)cc1[N+](=O)[O-]	u	u	n	x	u
Cc1ccc(NC(=O)C(C)OC(=O)/C=C/c2ccccc2)cc1S(=O)(=O)N1CCOCC1 (stereo unspecified)	n	n	n	n	n
CCCNC(=O)Cn1c(=O)c2cccn2c2cccnc21	-80.6	x	x	n	n
c1ccc(-c2csc3ncn4nnnc4c23)cc1	-100.3	n	n	n	n
CCOC(=O)c1c(C)oc2nc(C)nc(NCC3CCN(Cc4ccccc4C)CC3)c12	-104	x	x	n	n
C[C@@H]1CN([C@@H](C)CO)C(=O)c2cc(Br)cnc2O[C@@H]1CN(C)C(=O)c1ccc(F)cc1	n	x	x	x	x
CC(C)NC(=O)N(C)C[C@@H]1Oc2c(NC(=O)Nc3ccccc3)cccc2C(=O)N([C@H](C)CO)C[C@H]1C	n	n	n	x	n
O=C(CN1C(=O)S/C(=C\c2ccccc2F)C1=O)NC1CCS(=O)(=O)C1 (stereo unspecified)	-62	n	n	n	n
COc1cc(-c2cc(C)c3cccc(OC)c3n2)cc2c1OCCN(C(=O)CCn1nc(C)cc1C)C2	x	x	x	x	n
CCn1c(=NC(=O)c2ccc(S(=O)(=O)N3CCOCC3)cc2)sc2cccc(OC)c21	n	10µM	n	u	u
CCOc1ccc(NC(=O)CN(C)C(=O)c2cc(S(=O)(=O)N(C)C)ccc2N2CCCC2)cc1OCC	n	n	n	u	n
Cc1ccccc1-n1nc(CO)c(C(=O)NCC(c2ccccc2)c2ccccc2)n1	-86.3	x	x	n	12.6µM
